From PubChem BioAssay AID651597 (National Center for Advancing Translational Sciences (NCATS), 2012)
In all, about 1,100 compounds went through this assay and about 390 (35%) were called active. Not shown: some 30% with an inconclusive outcome. Calls come from the whole dose curve; as a rule, active = well fitted inhibition curve with a large enough effect; inconclusive = small, poorly fitted or top-dose-only effect; inactive = flat fitted curve, though single readings scatter. This is one part of the list.

Each molecule was assayed against Luciferin 4-monooxygenase (Photinus pyralis) (UniProt P08659) (assay: qHTS of Nrf2 Activators: Hit Validation in Secondary FLuc Assay). Details: firefly luciferase inhibition counter-screen, luminescence; series mostly up to 57.5 µM.
Method in brief: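 Counter-screen on purified firefly luciferase with ATP and D-luciferin at Km concentrations; compounds flagged if they inhibit the enzyme, indicating possible reporter stabilization rather than ARE activation.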
Note: nearly all actives have a fitted effect of over 65% in size.
Potency is the fitted concentration of half-maximal effect.

| Structure (SMILES) | Potency |
| --- | --- |
| Cc1sc2ncnc(NCc3ccco3)c2c1C | inactive |
| Cn1nc(C(=O)Nc2c(-c3ccccc3)nc3sccn23)c2ccccc2c1=O | inactive |
| c1ccc(N=NC2=NN(c3ccccc3)CS2)cc1 | 2.13 µM (active) |
| CCn1c(NC(=O)c2cccs2)nc2ccccc21 | 12 µM (active) |
| Clc1cccc(Cc2c(-c3ccco3)nc3c4ccccc4ccn23)c1 | 1.9 µM (active) |
| Fc1cccc(Nc2cc(-n3cccn3)ncn2)c1 | 10.7 µM (active) |
| CSc1nc(Oc2ccc(Cl)cc2)c2sccc2n1 | inactive |
| CNC(=O)C1CCN(S(=O)(=O)c2c(C)noc2/C=C/c2ccccc2F)CC1 | inactive |
| COc1cc(/C=N/Nc2nc3ccccc3s2)ccc1OC(=O)c1ccccc1F | 5.36 µM (active) |
| COc1ccccc1C(=O)NCc1nc2cccnc2n1Cc1ccc(F)cc1 | inactive |
| Cc1ccc(Cl)c2sc(NC(=O)C3CC3)nc12 | inactive |
| Cc1ccc2oc(-c3cccc(NC(=O)c4ccc(Br)o4)c3)nc2c1 | 8.49 µM (active) |
| FC(F)(F)c1nnc2c(Sc3ccccn3)nc3ccccc3n12 | inactive |
| O=[N+]([O-])c1cccc(-c2nc(-c3ccccn3)no2)c1 | 1.9 µM (active) |
| Cc1cccc2cc3c(nc12)-c1ccccc1C3=O | 10.7 µM (active) |
| C=CCc1cccc(C=Nc2cc(Br)ccc2O)c1O | inactive |
| [O-][n+]1onc2c3cc(-c4ccccc4)nnc3ccc21 | inactive |
| c1cncc(-c2noc(-c3cccc4ccccc34)n2)c1 | 2.39 µM (active) |
| O=C(Nc1ccc(Cl)cn1)c1cnn2cccnc12 | 2.39 µM (active) |
| O=C(Nc1ccccc1)c1nc[nH]c1C(=O)Nc1ccccc1F | inactive |
| O=C(NCCc1c[nH]c2ccccc12)c1ccc([N+](=O)[O-])o1 | inactive |
| COc1cc2c(cc1OC)/C(=C/c1ccc(Cl)cc1)C(=O)OC2 | inactive |
| CC1CCCCC1NC(=O)COC(=O)c1c2c(nc3ccccc13)/C(=C/c1ccco1)CC2 (stereo unspecified) | 4.78 µM (active) |

| Structure (SMILES) | Potency |
| --- | --- |
| Cc1ccsc1-c1ccnc(-n2cccc2)n1 | 15.1 µM (active) |
| Clc1ccc(/C=C/c2ncc3ccccn23)cc1 | 1.51 µM (active) |
| NS(=O)(=O)c1ccc(O)c(NC(=O)c2ccc([N+](=O)[O-])o2)c1 | 16.9 µM (active) |
| COc1ccc(-c2cc3ccccc3c(=O)o2)cc1 | 0.478 µM (active) |
| CCn1c(=N)n(CC(=O)c2ccco2)c2ccccc21 | inactive |
| CC(=NNC(=O)CSc1nc2ccccc2o1)c1ccco1 | inactive |
| O=C1C(=Cc2ccccc2Cl)CCc2ccccc21 | 0.169 µM (active) |
| O=C(Nc1cc(Br)ccc1O)c1cnn2c(C(F)F)cc(C3CC3)nc12 | inactive |
| COc1cc(OC)c(OC)cc1/C=C1/Cc2ccccc2C1=O | inactive |
| Cn1c(N)c(C(=O)COC(=O)c2nc(Cl)ccc2Cl)c(=O)n(C)c1=O | inactive |
| Clc1ccc2nc(-c3ccco3)c(Cc3ccccc3)n2c1 | 10.7 µM (active) |
| Cn1c(NCC2CCCCC2)nc2cc(-c3ccsc3)sc2c1=O | inactive |
| COC(=O)CSc1nc2ccccn2c(=O)c1C=O | inactive |
| CC(=O)Nc1ccc(O)c(-c2nc3ccccc3s2)c1 | 2.13 µM (active) |
| O=c1cc(-c2ccccc2Cl)oc2c(Br)ccc(O)c12 | 2.39 µM (active) |
| Nc1ccccc1N1C(=O)c2cccc3cccc(c23)C1=O | inactive |
| Cc1cc(NC(=O)CC(C)(C)C)nc2c1c(=O)oc1ccccc12 | inactive |
| Cn1c(=O)c(C(=O)NNC(=O)c2ccccc2F)c(O)c2ccccc21 | inactive |
| FC(F)(F)c1cc(-c2cccs2)nc(-n2cc(Br)cn2)n1 | inactive |
| Cc1ccc2nsnc2c1NC(=S)NC(=O)c1ccco1 | inactive |
| O=C(/C(C=Nc1cccc(C(F)(F)F)c1)=C(/O)c1ccco1)C(F)(F)F | 13.5 µM (active) |
| CC(/C=C(\NC(=O)c1ccccc1)C(=O)N=Nc1c(O)[nH]c2ccc(C)cc12)=C\c1ccccc1 | inactive |
| Nc1c(Cl)c(Cl)nc(C(=O)N/N=C/c2ccco2)c1Cl | inactive |

| Structure (SMILES) | Potency |
| --- | --- |
| OCC1OC(n2cnc3c(NCc4ccccc4O)ncnc32)C(O)C1O (stereo unspecified) | inactive |
| COc1ccc([N+](=O)[O-])cc1C1NN=C(c2ccccc2O)S1 (stereo unspecified) | 8.49 µM (active) |
| O=C(/C=C\c1ccc2c(c1)OCO2)CC1(O)C(=O)Nc2ccccc21 (stereo unspecified) | 9.53 µM (active) |
| O=C(Nc1cc(Cl)ccc1-n1cncn1)c1ccco1 | inactive |
| COc1ccccc1NC(=O)c1ncn(-c2ccccc2)n1 | 10.7 µM (active) |
| O=C(c1ccc(S(=O)(=O)Cc2ccccc2Cl)c([N+](=O)[O-])c1)N1CCOCC1 | inactive |
| Cc1ccc(Nc2nc(C(N)=O)c(NC(=O)c3ccccc3Br)s2)cc1 | 13.5 µM (active) |
| O=C(N/N=C/C=C/c1ccco1)c1cccc([N+](=O)[O-])c1 | inactive |
| O=C(Nc1ccccc1F)c1cc(-c2ccco2)nc2ccccc12 | 10.7 µM (active) |
| Oc1ccccc1-n1nc2ccc3nonc3c2n1 | inactive |
| COc1ccccc1NC(=O)c1cc(Cl)nc2ccccc12 | inactive |
| COn1c(=O)c(-c2cccc(Br)c2)[n+]([O-])c2ccccc21 | inactive |
| C/C(=N\Nc1ccccn1)c1cccs1 | 2.39 µM (active) |
| COCCNc1ccc(-c2nc(-c3ccco3)no2)cc1[N+](=O)[O-] | 0.478 µM (active) |
| c1coc(-c2ccnc(-n3cccc3)n2)c1 | 15.1 µM (active) |
| COc1cc(NC(=S)Nc2ccccn2)c(OC)cc1Cl | inactive |
| Cc1c(C(=O)NCc2ccco2)oc2c(Cl)cccc12 | inactive |
| COc1cc2c(cc1NC(=O)c1ccco1)CCCC2 | 7.57 µM (active) |
| COc1cccc(NC(=O)c2nc(SC)ncc2Cl)c1 | inactive |
| Cc1cc(O)cc2c1C(=O)/C(=C/c1ccco1)O2 | 2.39 µM (active) |
| COc1ccc(OC)c(/C=C2\SC(=S)N(Cc3cccnc3)C2=O)c1 | inactive |
| O=C(Nc1ccccc1[N+](=O)[O-])C1COc2ccccc2O1 (stereo unspecified) | 3.01 µM (active) |
| O=C(Nc1ccc2c(c1)C(=O)NC2=O)c1cccc(C(F)(F)F)c1 | inactive |

| Structure (SMILES) | Potency |
| --- | --- |
| N#Cc1c(-c2ccccc2)cc(-c2ccccc2)[nH]c1=O | inactive |
| O=[N+]([O-])c1cc(-c2nc(-c3ccccc3)no2)ccc1NCc1cccnc1 | 4.78 µM (active) |
| COc1ccc(NC(=O)c2ccc([N+](=O)[O-])s2)c([N+](=O)[O-])c1 | inactive |
| O=C(NC(=S)Nc1ccccc1O)c1ccccc1Cl | 8.49 µM (active) |
| O=C1NC(=Nc2ccccc2)S/C1=C\c1ccccc1 | 7.57 µM (active) |
| Cc1cc(C)c(C#N)c(SCC(=O)c2cccs2)n1 | 12 µM (active) |
| O=c1oc(CCO)cc2ccc(C#Cc3ccsc3)cc12 | 2.69 µM (active) |
| Cc1nc2nc(-c3ccccc3)nn2c(C)c1Cl | 3.38 µM (active) |
| O=C(Nc1ncc2c(n1)-c1ccccc1CC2)c1cccs1 | 10.7 µM (active) |
| NC(=O)N/N=C/c1ccccc1OC(=O)c1ccccc1Br | 10.7 µM (active) |
| CSc1nc2sc3c(c2c(=O)n1C)CCC(C)C3 (stereo unspecified) | 6.01 µM (active) |
| c1ccc(Cn2ncc3c(NCc4ccco4)ncnc32)cc1 | inactive |
| c1coc(-c2cnc3ccccc3n2)c1 | 2.69 µM (active) |
| CCOc1ccccc1NC(=O)C1COc2ccccc2O1 (stereo unspecified) | inactive |
| C/C(=N\NC(=O)c1cccc(S(=O)(=O)N2CCCC2)c1)c1ccco1 | inactive |
| COC(=O)c1ccc2nc(-c3cccc(Br)c3)c(CC3CCCCC3)n2c1 | inactive |
| N#C/C(=C(/O)c1ccco1)c1nc2ccccc2[nH]1 | 3.79 µM (active) |
| Oc1ccccc1-c1csc(-c2ccccc2)n1 | 1.69 µM (active) |
| Cc1cc(N/N=C/c2c(O)ccc3ccccc23)nc(-c2ccccc2O)n1 | 7.57 µM (active) |
| Cc1ccc([N+](=O)[O-])cc1NC(=S)NC(=O)c1ccco1 | inactive |
| Clc1ccc(/C=N/Nc2nnc(Cl)c3ccccc23)cc1 | 0.338 µM (active) |
| Cc1cc(=O)n2nc(-c3ccccc3)sc2c1C#N | 23.9 µM (active) |
| N/C(=N\OC(=O)c1cccc2ccccc12)c1cccnc1 | inactive |

| Structure (SMILES) | Potency |
| --- | --- |
| O=C(Nc1cccnc1)C1(F)C(F)(F)C(F)(F)C(F)(F)C(F)(F)C1(F)F | inactive |
| c1coc(CSc2ncnc3c2oc2ccccc23)c1 | 5.36 µM (active) |
| COc1ccc(OC)c(C(=O)Nc2c(O)ccc3ccccc23)c1 | 15.1 µM (active) |
| O=C(CSc1ncnc2sc3c(c12)CCCC3)c1ccco1 | 2.69 µM (active) |
| c1ccc(Cc2c(-c3ccco3)nc3c4ccccc4ccn23)cc1 | 0.601 µM (active) |
| Cc1ccccc1C(=O)Nc1nc2c(C)csc2c(=O)s1 | inactive |
| O=c1c(Cl)c(N/N=C/c2ccc(Cl)cc2)cnn1-c1ccccc1 | 19 µM (active) |
| CCOc1ncccc1C(=O)NNC(=O)c1ccc(NS(=O)(=O)c2cccs2)cc1 | inactive |
| Cc1c(=O)n(OCc2ccc(Cl)cc2)c2ccccc2[n+]1[O-] | inactive |
| COc1ccc(OC)c(NC(=O)C(C#N)=Cc2ccco2)c1 | 9.53 µM (active) |
| Cc1ccsc1/C=N/N=C1\C(=O)Nc2ccccc21 | 3.38 µM (active) |
| O=C(CN1CCN(Cc2ccccc2Cl)CC1)N/N=C/C=C/c1ccco1 | inactive |
| CSc1ccc(C2NN=C(c3ccccc3)S2)cc1 (stereo unspecified) | 0.0426 µM (active) |
| Cc1csc(NC(=O)c2cc(-c3ccco3)nc3ccccc23)n1 | 5.36 µM (active) |
| CSc1nsc(SC)c1C(=O)Nc1ccc(C)cc1 | inactive |
| Oc1ccc2ccccc2c1/C=C/c1ccc2c(Br)cc(Br)c(O)c2n1 | 10.7 µM (active) |
| O=C(Nc1c(Br)cc2c(c1Br)Cc1ccccc1-2)C(F)(F)F | inactive |
| CC1CN(c2sc(S(C)(=O)=O)nc2S(=O)(=O)c2ccc(Cl)cc2)CC(C)O1 (stereo unspecified) | inactive |
| O=C1C(=Cc2cccc(F)c2)Cc2ccccc21 | 1.51 µM (active) |
